Source: PubChem (National Center for Advancing Translational Sciences (NCATS))
Sampled rows, rich in hits. Any-hit rate of the full collection: about 4.7%.
ATXN viability: viability counter-screen for ATXN expression inhibitors; Potency, µM (highest dose often 56.7 µM), hits mostly cytotoxic; AID 651635; S2 cells (HEK-293 line with an ATXN2-luciferase reporter) viability, CellTiter-Fluor protease fluorescence, 24 h; 0.49% of 400,000 active; further: potency means the concentration at half of the fitted maximal effect; nearly all actives have a fitted effect of over 40% in size
HepG2 viability: HepG2 cytotoxicity, counter-screen for TGF-b inhibitors. HepG2 CAGA-GFP viability, ATP luminescence, 18 h. Potency, µM (series often up to 46.1 µM), inactives show top-dose activity change, negative = cytotoxicity, usual class: cytotoxic. 0.76% of 410,000 active; further: potency means the concentration at half of the fitted maximal effect
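CellTiter-Glo luminescence gave cytotoxicity after 18 hours at 37 degrees C. The cells were HepG2 CAGA-GFP in 1% FBS DMEM, stimulated with 500 pg/mL TGF-beta after compound addition. %Activity was normalised to no-cell wells (complete cell-killing) and DMSO (no toxicity), and curves were fitted and classified.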
D3 antag: D3 dopamine receptor (human) antagonism. AID 652054. D3R cells, DiscoveRx beta-arrestin luminescence, antagonist mode; stronger effect = lower value. P35462. max response, negative = inhibition, %. 2.5% of 360,000 active; in the data active means max response below about -50%; inconclusive means no clear call, values can overlap the other calls; further: on the % scale 0 is the no-effect control and ±100 the full control effect
Target sequence (P35462 whole entry, looked up): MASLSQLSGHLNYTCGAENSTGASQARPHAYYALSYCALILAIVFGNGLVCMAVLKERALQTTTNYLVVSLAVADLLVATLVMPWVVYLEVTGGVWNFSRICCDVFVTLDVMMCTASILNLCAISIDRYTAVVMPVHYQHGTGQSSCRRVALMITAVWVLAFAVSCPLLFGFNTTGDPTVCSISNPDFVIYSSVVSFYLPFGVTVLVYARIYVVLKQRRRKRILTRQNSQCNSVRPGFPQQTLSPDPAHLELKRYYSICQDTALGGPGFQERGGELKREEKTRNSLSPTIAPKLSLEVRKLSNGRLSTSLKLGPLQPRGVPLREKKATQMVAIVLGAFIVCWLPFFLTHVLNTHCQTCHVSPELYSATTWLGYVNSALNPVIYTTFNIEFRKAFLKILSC
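Cells plated overnight at 1500 cells/well, then exposed to library compounds with dopamine controls for 90 minutes at 37 degrees C. DiscoveRx reagent added for 30–60 minutes at room temperature; luminescence read, quantitative HTS format.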
D3 ag: activates the human D3 dopamine receptor | max activation, % | 0.58% of 410,000 active | D3R DiscoveRx beta-arrestin cells, luminescence, 90 min | P35462; in the data active means max activation above about 30%; further: 0% is about no effect
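Agonist mode: compounds and dopamine controls were applied to plated cells for 90 min at 37 degrees C after an overnight attachment at 1500 cells/well. Luminescent read-out followed 30 - 60 minutes at room temperature with DiscoveRx detection reagent.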
ATXN2 expr inh: inhibitors of ATXN2 expression. AID 1745845. HEK-293 ATXN2-luciferase reporter, luminescence, 24 h. Potency, µM (doses to about 57 µM), for the others: top-dose activity change, negative = inhibition, actives largely listed as inhibitors. 0.72% of 360,000 active; further: potency means the concentration at half of the fitted maximal effect; on the % scale 0 is the no-effect control and ±100 the full control effect; nearly all actives have a fitted effect of over 55% in size
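ATXN2-luciferase reporter cells (luciferase flanked by upstream and downstream ATXN2 gene portions) were treated 24 h at 37 °C with compounds at up to 57 uM. SteadyGlo luminescence gave expression; GF-AFC fluorescence gave viability.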
TGFb inhibitor: TGF-b pathway inhibition | HepG2 CAGA-GFP TGF-b/SMAD3 reporter, GFP fluorescence, 18 h; TGF-beta stimulated, 500 pg/mL final | Potency, µM (top dose mostly 46.1 µM), for inactives: at the highest dose activity, negative = inhibition, actives largely listed as inhibitors | 1.2% of 410,000 active | AID 588855; further: potency means the concentration at half of the fitted maximal effect; on the % scale 0 is the no-effect control and ±100 the full control effect; nearly all actives have a fitted effect of over 65% in size
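Using HEPG2 CAGA-GFP reporter cells at 1000 cells/well, we pinned test compounds, stimulated with recombinant TGF-beta (500 pg/mL final) and measured total well GFP after 18 h.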
The depositor's hits bear a star; i = inactive; ? = inconclusive; / = not tested or not shown; [ ] = dose if it differs, or a comment. Unless noted, the call rests on the fitted dose curve; in most records, active means well fitted curve in the direction sought with a large enough effect; inconclusive means small, poorly fitted or top-dose-only effect, or another doubt; inactive means no such curve, though single readings can be large; an effect the other way counts as inactive or inconclusive.

SMILES	ATXN viability	HepG2 viability	D3 antag	D3 ag	ATXN2 expr inh	TGFb inhibitor
O=C(NCC1Cc2cc(-c3cncnc3)cc(Cl)c2O1)c1cccc(Cn2cccn2)c1 (stereo unspecified)	i	/	/	/	/	/
COc1ccc(NC(=O)CCCS(=O)(=O)c2nc(-c3ccc(OC)c(OC)c3)cc(C(F)(F)F)n2)cc1OC	/	-100.9%	/	-23.7	/	2.51µM*
Clc1ccc(OCCCN2CCc3ccccc3C2)c(Br)c1	i	-66.7%	-105.2*	-2.5	/	-29.8%
C#CCOCCOCCOCCNc1nc(N2CCN(C(=O)Cn3cc(CCO)nn3)CC2)nc(N2CCN(C(=O)[C@H](Cc3ccc(O)cc3)n3cc(CCO)nn3)CC2)n1	i	3.1%	?	46.8*	-1.6%	?
CSc1ccc2c(c1)[C@H](N1CCN(C)CC1)Cc1ccccc1S2	i	/	/	/	/	/
COC(=O)c1c(OCc2ccccn2)cc(=O)n2c1CCN(C(=O)c1cc(C(C)C)nn1C)CC2	i	/	/	/	/	/
CCOc1ccc(-c2nc(CSCC(=O)NCc3ccc(Cl)cc3)c(C)o2)cc1	?	-19.2%	/	32.0*	?	-34.0%
O=C(CCS(=O)(=O)c1ccc(Cl)cc1)N1CCN(c2ccc(F)cc2)CC1	i	-9.2%	4.8	22.9	-19.9%	-27.4%
Cc1ccc(CCNC(=O)c2cc3c(=O)n(C)c4ccccc4c3n2C)cc1	i	-0.6%	/	0.0	-5.7%	?
COc1ccc(-c2cc(-c3ccccc3)c(C#N)c(S(C)=O)n2)cc1 (stereo unspecified)	?	-27.0%	-6.1	-3.2	28.2µM*	-19.2%
COc1ccccc1Cn1c(CNS(=O)(=O)c2ccccc2Cl)nc2cccnc21	/	-28.1%	/	-4.0	/	-21.1%
CCN(CC)c1ccc(/C=N/NC(=O)c2ccc3nc[nH]c3c2)c(O)c1	i	3.2%	4.2	5.4	2.82µM*	-1.9%
COc1ccc(C(=O)NCCSCc2ccc(Cl)cc2)cc1OC	?	29.5%	8.8	7.3	-57.2%	6.5%
O=C(c1cccnc1)N1CCN(Cc2ccccc2Br)CC1	i	28.5%	-60.2*	-14.3	-8.8%	?
CCCC(=O)NC(c1cccs1)c1cc([N+](=O)[O-])c2cccnc2c1O (stereo unspecified)	?	-18.2%	?	-17.9	?	-32.3%
CCOC(=O)C1=C[C@@H](C(C)(C)C)N(S(=O)(=O)c2ccc(C)cc2)[C@H]1c1ccccc1	i	-24.8%	50.4	7.3	-11.1%	?
CCc1cc(C(=O)NCCN2Cc3ccccc3OC(c3ccsc3)C2)n(C)n1 (stereo unspecified)	i	/	/	/	/	/
CCCCCCCCCCCCCCCC(=O)OC[C@H](O)[C@H]1OC(=O)C(O)=C1O	?	/	/	-15.1	/	/
COc1cccc(NC(=O)NCCCN2CCN(c3ccc(F)cc3)CC2)c1	i	-27.0%	-55.9*	-29.9	-24.1%	46.0%
Oc1c(C(c2ccccn2)N2CCC(Cc3ccccc3)CC2)cc(Cl)c2cccnc12 (stereo unspecified)	/	-47.6%	-111.9*	-17.1	?	15.8µM*
COCCn1c(C)cc(C(=O)COC(=O)c2cncc(Br)c2)c1C	i	1.4%	-10.4	-4.3	3.9%	5.7%
NC(=O)c1cccc2cc3ccccc3cc12	/	7.4%	11.4	4.2	-14.7%	-0.1%
CCOc1cc(/C=C2\CN(C)C/C(=C\c3ccc(O)c(OCC)c3)C2=O)ccc1O	/	-54.9%	-51.8*	-12.1	3.16µM*	?
CC(=O)Nc1ccc(N2CCC(C)CC2)c([N+](=O)[O-])c1	i	9.0%	-8.2	7.5	26.3%	13.0%
Cc1nn(-c2ccccc2)c(C)c1/C=N/n1c(-c2ccncc2)n[nH]c1=S	i	-13.4%	-52.3*	-7.9	/	-0.6%
SMILES	ATXN viability	HepG2 viability	D3 antag	D3 ag	ATXN2 expr inh	TGFb inhibitor
Cn1nnnc1SCCCNCc1ccc(-c2cccc(Cl)c2)o1	i	-39.2%	/	-17.9	3.9%	?
Cc1nn(-c2ccc(C(=O)N3CCN(S(=O)(=O)c4ccccc4C(F)(F)F)CC3)cc2)c(C)c1Cl	i	-14.8%	2.3	112.4*	-12.1%	?
CC1Cc2ccccc2C[N+]1(C)CC(=O)c1ccc(I)cc1 (stereo unspecified)	/	15.6%	/	/	/	8.3%
CCCCCCc1cc2cc(-c3nnc(-c4ccccc4O)o3)c(=O)oc2cc1O	/	-12.2%	45.3	15.2	?	12.6%
Cc1ccc(Sc2ccc(NC(=O)CCl)cc2)c(C)c1	/	-89.8%	0.3	-0.1	31.6µM*	?
COc1ccc(OC)c(NC(=O)C2CCN(Cc3cnn(-c4ccccc4)c3-n3cccc3)CC2)c1	i	-0.9%	-64.9*	-9.5	-15.4%	?
C/C(=C\c1ccccc1)CN1CCN(c2ccccc2)CC1	i	-1.6%	-108.7*	-26.9	-3.7%	0.6%
O=C(/C=C/c1ccccc1Cl)c1cccnc1	i	11.2µM*	-22.0	-2.5	5.3%	?
CC(C)Cc1nc2oc3c(NCC4CCCO4)ncnc3c2c2c1CCC2 (stereo unspecified)	i	-19.8%	0.9	57.8*	4.5%	-3.3%
NS(=O)(=O)c1ccc(N=Nc2c(O)ccc3ccccc23)cc1	?	-74.2%	-2.3	4.0	-5.6%	?
Cc1cccc(-n2c(=O)c3ccccc3n(Cc3ccccc3)c2=O)c1	i	-15.7%	/	0.4	-12.2%	-5.6%
C/C(=N/NC(=O)c1cc2ccccc2cc1O)C1C(=O)c2ccccc2C1=O	i	-33.4%	-56.4*	-0.5	40.1%	-10.8%
CC(=O)c1c(C)oc2c1cc(NS(=O)(=O)c1ccc(Cl)c(C)c1)c1ccccc12	i	-31.3%	/	9.3	-5.0%	1.8%
COc1ccc(OCCN2CCN(C(=O)c3ccc(OC)cc3)CC2)cc1	i	-10.1%	-0.1	92.0*	-24.9%	?
OC(CNCCc1ccc(C(F)(F)F)cc1)COc1cccc2ccccc12 (stereo unspecified)	?	-113.8%	6.0	1.5	/	?
CCOC(=O)C1=C(O)c2ccccc2C(=O)/C1=C\c1ccc(C)cc1	/	11.2µM*	-9.3	2.6	?	?
O=[N+]([O-])c1cc(C(F)(F)F)ccc1NC1CCN(Cc2ccccc2)CC1	i	-27.2%	-74.2*	-30.3	-13.1%	-19.1%
COc1ccc2c(C)c(CC(=O)NCCc3ccc(Cl)cc3)c(=O)oc2c1C	i	3.9%	/	5.2	9.0%	-1.9%
Cc1cccc(CCNC(=O)C2CCN(c3ncnc4c3nc3n4CCCCC3)CC2)c1	/	-24.3%	/	-15.5	/	-28.2%
CCN(CC)c1ccc(C=Nc2ccccc2)c(O)c1	i	-9.7%	-54.2*	-2.9	3.7%	-6.9%
Cc1ccc(OCCCN2CCOCC2)c([N+](=O)[O-])c1	i	-3.5%	?	-10.3	58.2%	-12.0%
